In the supplement of paper PMC10981050:

What follows are molecules tested on MARIMO (assay: cell viability relative to vehicle control; higher = less cytotoxic). Conditions: 10 µM; SRSF2 genotype: SRSF2 P95H/wt.
Method in brief: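 Screening covered the Selleck bioactive, kinase and epigenetic probe libraries, less identity-inconsistent compounds, on CRISPR-edited mutant clones and isogenic wild-type clones of four leukaemia lines. Cells, at 2000 per well in 50 µL medium, received a single 10 µM acoustically dispensed dose. After 48 h the supernatant was removed and CellTiter-Glo luminescence was read. Viability was analysed in Genedata Screener as percent of the on-plate vehicle control.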

Compound	cell viability
O=C(Nc1c[nH]nc1-c1nc2ccc(CN3CCOCC3)cc2[nH]1)NC1CC1	6.33%
Nc1ccccc1NC(=O)c1ccc(CNc2nccc(-c3cccnc3)n2)cc1 [Mocetinostat (MGCD0103)]	7.4%
COc1c2c(cc3oc(COC4OC(CO)C(O)C(O)C4O)cc(=O)c13)OC(C(C)(C)O)C2 (stereo unspecified) [Prim-o-glucosylcimifugin]	84%
CN(CCOc1ccc(CC2SC(=O)NC2=O)cc1)c1ccccn1 (stereo unspecified) [Rosiglitazone (Avandia)]	89.6%
CC(C)CC(=O)Nc1n[nH]c2c1CN(C(=O)C1CCN(C)CC1)C2(C)C	15.8%
CC1(C)[C@@H](O[C@H]2O[C@H](C(=O)O)[C@@H](O)[C@H](O)[C@H]2O[C@@H]2O[C@H](C(=O)O)[C@@H](O)[C@H](O)[C@H]2O)CC[C@]2(C)[C@H]3C(=O)C=C4[C@@H]5C[C@@](C)(C(=O)O)CC[C@]5(C)CC[C@@]4(C)[C@]3(C)CC[C@@H]12 [Ammonium Glycyrrhizinate (AMGZ)]	107%
CCC(=O)Nc1cccc(Oc2nc(Nc3ccc(N4CCN(C)CC4)cc3OC)ncc2Cl)c1	70.3%
C[C@]12CC[C@@H]3c4ccc(O)cc4CC[C@H]3[C@@H]1C[C@@H](O)[C@@H]2O [Estriol]	86.4%
COC(=O)N[C@H](C(=O)N1CCC[C@H]1c1ncc(-c2ccc(-c3ccc(-c4cnc([C@@H]5CCCN5C(=O)[C@@H](NC(=O)OC)C(C)C)[nH]4)cc3)cc2)[nH]1)C(C)C [Daclatasvir Digydrochloride]	62.1%
O=C(/C=C\n1cnc(-c2cc(C(F)(F)F)cc(C(F)(F)F)c2)n1)NNc1cnccn1 [Selinexor (KPT-330)]	22.6%
C[C@@H]1O[C@@H](OC[C@H]2O[C@@H](Oc3c(-c4ccc(OCCO)c(OCCO)c4)oc4cc(OCCO)cc(O)c4c3=O)[C@H](O)[C@@H](O)[C@@H]2O)[C@H](O)[C@H](O)[C@H]1O [Troxerutin]	78.9%
O=C1c2c(O)cc(O)cc2OC(c2ccc(O)c(O)c2)C1O (stereo unspecified) [Taxifolin (Dihydroquercetin)]	91.9%
COc1cc2oc(-c3ccc(O)cc3)cc(=O)c2c(O)c1[C@@H]1O[C@H](CO)[C@@H](O)[C@H](O)[C@H]1O[C@@H]1O[C@H](CO)[C@@H](O)[C@H](O)[C@H]1O [Spinosin]	106%
O=C(CCNC(=O)c1ccc(OC(F)(F)F)cc1)N[C@@H]1CCCc2ccccc21	96%
O=C1Nc2ccc(I)cc2C1=Cc1cc(Br)c(O)c(Br)c1	89.9%
NC(=O)/C(=C/n1cnc(-c2cc(C(F)(F)F)cc(C(F)(F)F)c2)n1)c1cncnc1	15.4%
